# Data published in PubChem BioAssay (Tox21).
# Records with an inconclusive call do not appear. Values without a mark were called inactive. Activity calls are given as the source filed them. The call rests on the fitted dose curve; in most records, active means well fitted cell-killing curve with a large enough effect in the repeat runs (not every such curve was filed as active); inconclusive means weak or mixed curves, or effect the other way; inactive means no such curve, though single readings can be large or run the other way.
# Assay: qHTS assay to identify small molecule antagonists of the estrogen related receptor signaling pathway with the pleiotropic PPARgamma coactivator (PGC) from Tox21 10K library - cell viability counter screen (AID 1224840); further: nearly all actives have a fitted effect of over 40% in size
# Conditions: PGC/ERR reporter cells viability, CellTiter-Fluor, 17.5 h; series mostly up to 92.4 µM; viability change, negative = cytotoxic: at the top concentration
# Procedure, shortened: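 Readout: fluorescence intensity from CellTiter-Fluor after 30 min at 37 C/5% CO2. Preceded by 17.5 h treatment of PGC/ERR cells with DMSO-dissolved compounds, added 6 h post-seeding.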
# On the % scale 0 is the no-effect control and ±100 the full control effect.
SMILES,"viability change, negative = cytotoxic",Potency
CCCCC1C(=O)NC(=O)N(C2CCCCC2)C1=O (stereo not drawn),-5.15% [at 42.5 µM],
C[C@H](N)[C@H](O)c1ccc(O)c(O)c1,-5.16% [at 42.5 µM],
CCCN(CCC)c1c([N+](=O)[O-])cc(C(C)C)cc1[N+](=O)[O-],,inactive
CCOC(C(=O)OCCN(C)C)(c1ccccc1)c1ccccc1,4.63% [at 42.5 µM],
CCOP(=S)(OCC)SCSc1cc(Cl)ccc1Cl,8.14%,
CCCCCCCCCCCCN(C)C,2.16%,
O=C(O)c1cc(I)cc(I)c1I,4.67%,
CN1C(=O)CN=C(c2ccccc2)c2cc([N+](=O)[O-])ccc21,-9.44% [at 42.5 µM],
CCOP(=S)(OCC)Oc1ccc(S(C)=O)cc1 (stereo not drawn),-1.68%,
Cc1nnc(-c2ccccc2)c(=O)n1N,-3.22%,
O=CC=O,0.851%,
CCC1(CC)C(=O)NC(=O)NC1=O,-7.37% [at 42.5 µM],
CC(Cl)C(=O)O (stereo not drawn),5.23%,
O=S(=O)(Cl)Cl,1.94%,
COc1ccc(C(O)(c2cncnc2)C2CC2)cc1 (stereo not drawn),2.85%,
O=C(O)CCCOc1ccc(Cl)cc1Cl,,inactive
C=CCSSCC=C,0.0988%,
Nc1ccccc1C(=O)OCC(O)CO (stereo not drawn),8.2% [at 42.5 µM],
FC(F)OC(F)(F)C(F)Cl (stereo not drawn),4.73%,
COCc1cnc(C2=NC(C)(C(C)C)C(=O)N2)c(C(=O)O)c1 (stereo not drawn),0.779%,
Nc1cc(Cl)cc(C(=O)O)c1Cl,,inactive
CCCCC#N,-5.82%,
CCCCCCCCCCCCCCCl,0.443%,
CC(C)(C)OOC(C)(C)CCC(C)(C)OOC(C)(C)C,5.14%,
c1ccc2sc(SNC3CCCCC3)nc2c1,,inactive
O=S(=O)(c1ccccc1)c1ccccc1,-2.48%,
O=C(O)C(Cl)(Cl)Br,-4.39%,
N#CC(C#N)=Cc1ccc(O)c(O)c1,1.09% [at 42.5 µM],
